The text below walks through data of PubChem BioAssay (NCI).

This is part of a sample that, as a whole, favours compounds with a hit. Of some 83,000 tested, about 20% had one in any assay.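 The test compound was applied at a single concentration to cells in 96-well plates for 48 hours, and percent growth was recorded.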 Unmarked numbers belong to inactive results. The source made the active and inactive calls. The calls were made as follows: active = growth percent below 10; inactive = the rest.

The assay has as its system A549/ATCC NSCLC. The experiment in a line: NCI-60 one-dose screen, 48 h (100 = growth as untreated, 0 = no growth, -100 = all killed). The settings on record: 10 µM unless noted.
Turning to `Fc1ccc(COc2ccc(Nc3ncnc4sc5c(c34)CCCC5)cc2)cc1`, the growth was 88.4%. On to `COc1cc(C2Cc3ncccc3-c3[nH]c(=O)c4cccnc4c32)cc(OC)c1OC` (stereo not drawn), for which the growth was 20.4%. Under `O=C(c1ccc(Cl)cc1Cl)N1c2ccccc2Sc2ccccc21` stands 54.2%; under `O=C(N/N=C/c1ccc([N+](=O)[O-])cc1)c1ccc2nc(-c3ccc(Cl)cc3)[nH]c2c1`, 34.5%; under `O=C(NCc1ccccc1O)c1cccc2ccccc12`, 87.4%. In the case of `CC1=C(C(=O)n2c3ccccc3c3ccccc32)C(c2cccc([N+](=O)[O-])c2)C(C(=O)n2c3ccccc3c3ccccc32)=C(C)N1`, the growth was 102%. Under `COc1ccc(/C=C/C(=O)c2ccc(NC(=O)CSc3nnc(-c4cc(-c5ccccc5)nc5ccccc45)n3-c3ccccc3)cc2)cc1` stands 97.9%. In the case of `Cn1cc(-c2nc(-c3c[nH]c4ccncc34)cs2)c2cc(Br)ccc21`, the growth was -70.3% (active). Under `C#Cc1cccc(Oc2ccc(NC(=O)CCl)cc2)c1` stands 68.3% [8.25 µM]. As to `CC1(C)CC[C@]2(C(=O)N3CCOCC3)CC[C@]3(C)C(=CC[C@@H]4[C@@]5(C)C/C(=C/c6ccncc6)C(=O)C(C)(C)[C@@H]5CC[C@]43C)[C@@H]2C1`, the growth is 15.2%.

Consider `CC(C)c1ccc(NC(=O)Nc2ccc(NC(=O)c3ccccc3N)cc2)cc1`, for which the growth was 50%. Under `Cc1cc(C(=O)Nc2cc(Nc3ncccc3-c3ncnc4nc[nH]c34)ccc2F)cc(C(F)(F)F)c1` stands 55.7%; under `COc1cc2c3c(n(CCCCNCCCn4c5c(c6cc(OC)c(OC)cc6c4=O)C(=O)c4cc6c(cc4-5)OCO6)c(=O)c2cc1OC)-c1cc2c(cc1C3=O)OCO2`, 90.3%; under `CNC(=O)c1c(NC(=O)c2ccc(C(C)(C)C)cc2)sc2c(CN(C)C)c(O)ccc12`, 17.7%. With `CCCCn1sc(=O)n(Cc2ccc(CNC(=O)OCc3ccc4c(Cl)cc(Cl)c(O)c4n3)cc2)c1=O` the figure was 48.7%. With `O=C1Nc2ccc(F)cc2/C1=N/c1nnc(Sc2ccccc2)s1` the figure was 96.8%; with `N#Cc1c(N2CCOCC2)nc(=S)[nH]c1-c1ccccc1`, 85.6%.

As for `O=C(CSc1nnc2sc(Nc3cccc(Cl)c3)nn12)c1ccc(F)cc1`, the growth was 87.1%. Regarding `C=C(CO)[C@@H]1CC[C@]2(COC3CCCCO3)CC[C@]3(C)[C@H](CC[C@@H]4[C@@]5(C)C=C(C=O)C(=O)C(C)(C)[C@@H]5CC[C@]43C)[C@@H]12` (stereo partly drawn), the growth is -77.4% (active). Under `COc1ccc(-c2cc(C(=O)N3N=C(c4ccc(N)cc4)CC3c3ccccc3)c3ccccc3n2)cc1` (stereo not drawn) stands 39.4%; under `COc1ccc(-c2cc(-c3cc(OC)c(OC)c(OC)c3)c(C#N)c(=O)n2CCCCCC(=O)NO)cc1`, 87.2%. With `Cn1ccnc1C(=O)/C=C/c1ccc(C(=O)Nc2ccc(F)cc2)cc1` the figure was 10.8%.

On to `C=C1C(=O)O[C@H]2[C@H]1CC/C(COC(=O)NCCCCCCCCNC(=O)OC/C1=C/CC[C@@]3(C)O[C@H]3[C@H]3OC(=O)C(=C)[C@@H]3CC1)=C\CC[C@@]1(C)O[C@@H]21`, for which the growth was 2.89% (active). As to `C/C(C=O)=C\c1ccc2c(c1)OCO2`, the growth was 105%. With `COc1cccc(/C=C/C(=O)c2cc3c(N)c(C(=O)Nc4cccc(Cl)c4C)sc3nc2C)c1` the figure was 3.76% (active); with `COC(=O)/C=C1/SC(=Nc2cccc(Cl)c2)N(CCc2c[nH]c3ccc(O)cc23)C1=O`, 78.9%; with `CCC/C(=N\NC(N)=O)C(OC)OC`, 93.6%. With `COc1ccc2cc(Cn3cc[n+](Cc4ccc5ccccc5c4)c3)ccc2c1` the figure was 57.1%. In the case of `Cn1c(=O)c2c(c3ccccc31)OC(N)=C(C#N)C21C(=O)c2ccccc2C1=O`, the growth was 95.7%. With `CN1CCN(c2ccc3c(c2)nc(NNC(=O)c2cnccn2)c2cccn23)CC1` the figure was 21.9%; with `Cc1cc(C)c(-c2c(O)c(Br)c(-c3c(C)cc(C)c(Br)c3C)c(O)c2Br)c(C)c1Br`, 18.6%; with `CCN(CC)S(=O)(=O)c1ccc(S(=O)(=O)N2CCC[C@@H](C(=O)N3CCN(C(=O)OC(C)(C)C)CC3)C2)cc1`, 67.7%. Under `O=C1/C=C/[C@@H](O)[C@@H]2C[C@@H](O)C[C@H]2/C=C/CCC[C@H](CCOCc2ccccc2)O1` stands 14.5%.
